Data from PubChem BioAssay AID1851 (National Center for Advancing Translational Sciences (NCATS), 2009).
The campaign covered roughly 16,000 compounds. About 5,800 (36%) were called active. Another 23% or so got no clear call; they are omitted. The call rests on the fitted dose curve; in most records, active means well fitted curve in the direction sought with a large enough effect; inconclusive means small, poorly fitted or top-dose-only effect, or effect the other way; inactive means no such curve, though single readings can be large or run the other way. The list shows a part of the results.

What follows are molecules tested against Cytochrome P450 2C19 (Homo sapiens) (UniProt P33261) (assay: Cytochrome panel assay with activity outcomes). Conditions: recombinant CYP, pro-luciferin dealkylation, luminescence, p450-cyp2c19; series mostly up to 57.1 µM.
On the % scale 0 is the no-effect control and ±100 the full control effect.

Sequence of Cytochrome P450 2C19 (Homo sapiens) (P33261 whole entry, looked up): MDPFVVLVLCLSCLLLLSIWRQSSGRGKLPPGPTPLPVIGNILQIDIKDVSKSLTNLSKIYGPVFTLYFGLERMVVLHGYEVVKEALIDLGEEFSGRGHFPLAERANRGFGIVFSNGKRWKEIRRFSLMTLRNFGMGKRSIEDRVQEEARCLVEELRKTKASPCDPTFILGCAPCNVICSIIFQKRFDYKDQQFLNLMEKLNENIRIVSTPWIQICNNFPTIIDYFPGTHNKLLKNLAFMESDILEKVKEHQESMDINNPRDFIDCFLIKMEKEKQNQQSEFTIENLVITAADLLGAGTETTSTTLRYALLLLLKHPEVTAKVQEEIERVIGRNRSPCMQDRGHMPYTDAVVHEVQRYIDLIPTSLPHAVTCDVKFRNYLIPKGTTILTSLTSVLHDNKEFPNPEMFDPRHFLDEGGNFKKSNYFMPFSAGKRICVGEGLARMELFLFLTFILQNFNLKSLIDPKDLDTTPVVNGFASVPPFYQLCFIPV

Row | SMILES | AC50 | activity, negative = inhibition
1 | N#Cc1ccccc1NC(=O)Nc1cccs1 | inactive | –
2 | Cc1ccc(C(=O)N/N=C\c2cccn2C)cn1 | inactive | –
3 | C[C@@H](C(=O)NCc1ccc(S(C)(=O)=O)cc1)[C@@H]1C[C@@]1(C)[C@@H](NC(=O)OCc1ccccc1)c1ccccc1 | 1.26 µM (active) | –
4 | c1ccc2c(Nc3ccncc3)nc(-c3ccoc3)nc2c1 | 20 µM (active) | –
5 | O=c1[nH]c(=O)n([C@@H]2C[C@H](O)[C@H](CO)O2)cc1I | inactive | –
6 | CC(C)CC(C(=O)NCC1CCCO1)N(C(=O)Cn1nnc(-c2ccc(F)cc2)n1)c1ccccc1F (stereo unspecified) | 25.1 µM (active) | –
7 | Cn1c(=O)cc(OCCCC(=O)N2CCN(c3ccccc3)CC2)c2ccccc21 | 1.26 µM (active) | –
8 | COc1cc(C=O)ccc1OCCOCCOc1ccccc1Cl | 1.26 µM (active) | –
9 | O=C(CN1CCN(C2CCCCC2)CC1)NCCC1=CCCCC1 | inactive | –
10 | O=C(c1cc(C(F)(F)F)cc(C(F)(F)F)c1)N1CCC2(CCN(Cc3ccccc3)CC2)CC1 | inactive | –
11 | Fc1cccc(F)c1C(Nc1nncs1)Nc1nncs1 | – | 7.56% [at 11.4 µM] (inactive)
12 | COc1ccccc1-c1nc(NCCNC(C)=O)c2ccccc2n1 | inactive | –
13 | CCN(CC)S(=O)(=O)c1cc(C(=O)Nc2ccccc2C(=O)O)ccc1OC | inactive | –
14 | CCOC(=O)c1ccc(S(=O)(=O)Nc2ccc3cn[nH]c3c2)cc1 | 3.16 µM (active) | –
15 | CN1CCN(c2nc(-c3ccoc3)nc3ccccc23)CC1 | inactive | –
16 | CN(C)Cc1ccccc1-c1cc(NC2CC2)ncn1 | inactive | –
17 | CC1=CC(C)(C)NC(=S)N1c1cccc(C)c1 | 3.98 µM (active) | –
18 | Cc1noc(C)c1-c1nc(NCc2cccs2)c2ccccc2n1 | inactive | –
19 | COc1ccc(O)c(/C=N/NC(=O)c2ccc(OCc3cccc(Br)c3)cc2)c1 | inactive | –
20 | CCOc1ccc(CC(=O)Nc2sc(Cc3ccccc3)c(C)c2C(N)=O)cc1OCC | 4.47 µM (active) | –
21 | O=c1c(O)c(-c2ccc(O)c(O)c2)oc2cc(O)cc(O)c12 | inactive | –
22 | COc1ccc(-c2cc(C(F)(F)F)nc(N3CCOCC3)n2)cc1OC | 2.24 µM (active) | –
23 | CC(Sc1nnc(C(C)N(C)C)n1-c1ccc(Cl)cc1)C(=O)Nc1ccc2c(c1)OCO2 (stereo unspecified) | 22.4 µM (active) | –
24 | Nc1c(-c2cccs2)cnn1-c1nc(-c2ccc(F)cc2)cs1 | inactive | –
25 | O=C(O)CC/C=C\C[C@@H]1CO[C@H](c2ccccc2Cl)O[C@@H]1c1ccccc1O | inactive | –
